hgDAF-12 ag: agonists of H. glycines DAF-12 nuclear receptor. activation, % at 6.8 µM. actives 1.8% (n = 370,000). HEK293 GAL4-hgDAF12 UAS-luciferase reporter, agonist luminescence; normalized to butyrate control. AID 687014;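 active = activation above a cutoff set at the mean of all screened compounds plus 3 SD, cut at about 10% in these data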
DAX1 inh-1: inhibitors of human orphan nuclear receptor DAX1 (NR0B1) | actives 0.99% (n = 340,000) | inhibition, % at 6.75 µM | P51843 | HEK293 Gal4-DAX1 luciferase reporter, luminescence;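 active = inhibition above the mean over all tested compounds plus 3 SD, cut at about 4.2% in these data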;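 note: inhibition shows as a rise in luminescence from relieved DAX1 repression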
DAX1 inh-2: DAX1 (NR0B1) inhibition, primary screen; actives 1.1% (n = 370,000); inhibition, % at 6.8 µM; HEK293T StAR-luciferase reporter, SF-1/DAX-1 repression relief;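 active = inhibition above the mean over all tested compounds plus 3 SD, cut at about 3.6% in these data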;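 note: higher inhibition means more luminescence from relief of DAX-1 repression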
hcDAF-12 act: H. contortus DAF-12 activation, primary screen; HEK293 hcDAF-12 lit1-tk-luc reporter, luminescence; 0% DMSO, 100% Δ7-dafachronic acid; activation, % at 6.8 µM; actives 1.4% (n = 370,000); AID 652067;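 active = activation above the mean of all tested compounds plus 3 SD, cut at about 5.5% in these data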
ssDAF12 agonist: S. stercoralis DAF-12 activation, primary screen. HEK293 ssDAF-12/GRIP1 lit1-tk-luc reporter, luminescence; % of 3 µM dafachronic acid response. activation, % at 6.8 µM. actives 1% (n = 370,000). AID 652126;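 active = activation above the mean over all tested compounds plus 3 SD, cut at about 0.9% in these data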
LXR ag: activates human LXR-beta, counter-screen for hcDAF-12 agonists; HEK293 Gal4-LXR tk-luc reporter, luminescence, 24 h; normalized: DMSO 0%, positive control 100%; shares compounds with hcDAF-12 act; AID 743027; 3,400 tested, under 10 active; activation, % at 6.8 µM;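 active = mean percent activation of the reporter above a cutoff set as the average over tested compounds plus their standard deviation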
Target sequence (P55055 whole entry, looked up, the tested form may be a part): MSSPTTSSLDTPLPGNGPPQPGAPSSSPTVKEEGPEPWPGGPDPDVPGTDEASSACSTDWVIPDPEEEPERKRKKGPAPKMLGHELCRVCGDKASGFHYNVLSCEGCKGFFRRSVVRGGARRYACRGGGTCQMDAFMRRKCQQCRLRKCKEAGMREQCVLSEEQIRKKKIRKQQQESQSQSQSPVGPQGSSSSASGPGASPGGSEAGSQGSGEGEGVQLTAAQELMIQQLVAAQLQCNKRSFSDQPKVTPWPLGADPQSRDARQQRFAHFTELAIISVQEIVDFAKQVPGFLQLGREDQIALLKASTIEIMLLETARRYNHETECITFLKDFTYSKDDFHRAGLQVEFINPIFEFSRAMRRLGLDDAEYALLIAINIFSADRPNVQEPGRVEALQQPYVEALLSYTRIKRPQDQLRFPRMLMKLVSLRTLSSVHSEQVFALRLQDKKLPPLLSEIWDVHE
hcDAF12 conf: confirmation of H. contortus DAF-12 agonists; HEK293 hcDAF-12 lit1-tk-luc reporter, luminescence; % of Δ7-dafachronic acid response; shares compounds with hcDAF-12 act; activation, % at 6.8 µM; AID 743032; actives 61% (n = 3,400);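 active = mean activation across triplicate tests above the threshold derived from the earlier primary screen, cut at about 5.5% in these data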
Large screens that a line does not name were inactive (follow-up assays come after a bar, where shown). The list is not random: actives were taken first. Their share in the collection is about 4.1%.

Cc1ccc(NC(=O)CSCC(=O)NCc2ccco2)cc1	none
COC(=O)[C@H]1C[C@@]2(Oc3ccc(Br)cc3)c3ccccc3N(C(=O)OC(C)(C)C)[C@H]2N1C(=O)OC(C)(C)C	none (no result: DAX1 inh-1)
Cc1cc(N2CCN(CC(C)(C)O)C[C@@H]2C)ccc1N1CCN(CC(C)(C)O)[C@H](C)C1	none (no result: DAX1 inh-1)
CSc1cccc(NC(=O)/C=C/c2ccco2)c1	none
Cc1ccc(NC(=O)Nc2ccc3c(c2)CCC3)c(C)c1	none
O=C(/C=C/c1cccc([N+](=O)[O-])c1)c1ccco1	none
O=C(COc1ccc2c(c1)OCO2)Nc1nccs1	hgDAF-12 ag 11, hcDAF-12 act 7.5, ssDAF12 agonist 1.1 | LXR ag inactive | hcDAF12 conf 6.0
COC(=O)C1=C(C)N(C)C(=NCc2ccc3c(c2)OCO3)NC1c1ccc(C(F)(F)F)cc1 (stereo not given)	none (no result: DAX1 inh-1)
COc1cc([N+](=O)[O-])ccc1N/C=C/C(=O)c1cccs1	hgDAF-12 ag 17, hcDAF-12 act 17, ssDAF12 agonist 2.3 | LXR ag inactive | hcDAF12 conf 16
O=C(O)c1ccc2c(c1Nc1ccccc1)C(=O)c1ccccc1C2=O	DAX1 inh-1 4.4, hcDAF-12 act 7.5 | LXR ag inactive | hcDAF12 conf inactive
Cc1c(C(=O)Nc2nccs2)oc2ccc(Br)cc12	DAX1 inh-2 4.1, hcDAF-12 act 9.2, ssDAF12 agonist 2.3 | LXR ag inactive | hcDAF12 conf 13
Cn1c(C(=O)O)cc2c(=O)n3ccccc3nc21	none
CC(CSC(=O)c1ccccc1)C(=O)N1c2ccccc2CC1C(=O)O (stereo not given)	hcDAF-12 act 7.5 (no result: DAX1 inh-1) | LXR ag inactive | hcDAF12 conf inactive
O=C(CCCN1C(=O)/C(=C\c2ccccc2)SC1=S)Nc1cccc(C(=O)O)c1	none
C/C(CC(=O)Nc1ccc2c(c1)OCCO2)=N\NC(=O)c1ccccc1F	none
Nc1ccc(-c2cnc3ccccc3n2)cc1	hgDAF-12 ag 11, hcDAF-12 act 7.1 (no result: DAX1 inh-1) | LXR ag inactive | hcDAF12 conf 7.5
COC(=O)C(Cc1ccc(O)cc1)NC(=O)c1ccccc1 (stereo not given)	none
Cc1ccc(Nc2nc(-c3cccnc3)cs2)cc1Cl	hcDAF-12 act 11 | LXR ag inactive | hcDAF12 conf 12
CCOC(=O)[C@]12CCCC=C1N(CCCOC)C(=O)[C@@H]2CC(=O)N1CCC(c2ccccc2)CC1	none (no result: DAX1 inh-1)
COc1ccc(NC(=O)N(C)C[C@H]2OCc3cnnn3CCCC(=O)N([C@H](C)CO)C[C@@H]2C)c(OC)c1	none (no result: DAX1 inh-1)
O=C(Nc1ccc(Nc2ccccc2)cc1)c1ccc(Cl)cc1Cl	none (no result: DAX1 inh-1)
COc1ccc(C2Nc3ccccc3C(=O)N2Cc2ccccc2)cc1CN1CCOCC1 (stereo not given)	none
COC(=O)[C@]12C[C@H](CC(=O)NCc3cccs3)C(=O)N(CCc3ccc(OC)c(OC)c3)C1=C[C@H](C1CCCC1)O[C@@H]2C	none (no result: DAX1 inh-1)
COc1ccc2c(c1)CN1C(=O)N(C3CCCC3)S(=O)(=O)CC21 (stereo not given)	none (no result: DAX1 inh-1)
COCCNC(=O)C[C@H]1CC[C@H]2[C@@H](COc3ccc(NS(=O)(=O)c4ccc(Cl)cc4)cc3C(=O)N2C)O1	none (no result: DAX1 inh-1)
Cc1ccc2sc(-c3ccc(NC(=O)CCN4C(=O)c5ccccc5C4=O)cc3)nc2c1	hcDAF-12 act 10.0 (no result: DAX1 inh-1) | LXR ag inactive | hcDAF12 conf 9.0
Cc1ccsc1/C=C1\CCc2ccccc2C1=O	hcDAF-12 act 12, ssDAF12 agonist 1.4 | LXR ag inactive | hcDAF12 conf 14
O=C1c2ccccc2CCC12N=NCC2c1ccc(Cl)cc1 (stereo not given)	hcDAF-12 act 7.4 | LXR ag inactive | hcDAF12 conf inactive
Cn1c(CNc2ccccc2)nc2ccccc21	hcDAF-12 act 8.7, ssDAF12 agonist 1.1 | LXR ag inactive | hcDAF12 conf 6.9
O=C(N/N=C/c1ccc(O)cc1)c1cccc(N/N=C/c2ccc(O)cc2)c1	none
COCCc1nc2ccc(C(=O)N3CCCCC3COC)cc2o1 (stereo not given)	none
CC(C)CN1CCN(C(=O)CCc2nnc(Cc3c[nH]c4ccccc34)o2)[C@@H](C)C1=O	hcDAF-12 act 7.0 | LXR ag inactive | hcDAF12 conf inactive
CC(=O)c1c(C)nc(-c2ccc(Cl)cc2)nc1N	hcDAF-12 act 15, ssDAF12 agonist 1.6 | LXR ag inactive | hcDAF12 conf 7.3
COc1ccc(OCc2cc(C(=O)N(C)Cc3nnc(C)o3)no2)c(Cl)c1	hcDAF-12 act 6.6 | LXR ag inactive | hcDAF12 conf inactive
COc1ccc(-n2c(SCC(=O)Nc3ccc(S(=O)(=O)Nc4cc(C)nc(C)n4)cc3)nnc2-c2ccco2)cc1	none (no result: DAX1 inh-1)
CC(=O)/C(N=Nc1cc(C)ccc1O)=C(\C)O	hcDAF-12 act 9.2 | LXR ag inactive | hcDAF12 conf 6.3
Cc1ccccc1NCc1nc2ccccc2n1C	hcDAF-12 act 8.4, ssDAF12 agonist 1.0 | LXR ag inactive | hcDAF12 conf 6.2
CCn1nc2cc(C(=O)NCCc3cccs3)ccc2c1OC	DAX1 inh-1 4.6, hcDAF-12 act 8.1 | LXR ag inactive | hcDAF12 conf 5.7
O=C(OCc1cn(Cc2ccccc2F)nn1)N1CCOCC1	none (no result: DAX1 inh-1)
CCC(=O)Nc1cc2nn(-c3ccccc3)nc2cc1Cl	hcDAF-12 act 7.3 | LXR ag inactive | hcDAF12 conf 13.2
COc1ccc(-c2nnc(SCC(=O)NN=C(C)c3cccc4ccccc34)n2-c2ccccc2)cc1	none (no result: DAX1 inh-1)
O=C(O)Cn1cc(/C=N/Nc2ccc([N+](=O)[O-])cn2)c2ccccc21	DAX1 inh-1 5.4, hcDAF-12 act 7.9, ssDAF12 agonist 1.4 | LXR ag inactive | hcDAF12 conf inactive
COc1ccc(OC)c(Nc2ccc(C(=O)O)cc2[N+](=O)[O-])c1	hcDAF-12 act 8.4 | LXR ag inactive | hcDAF12 conf inactive
Nc1nc2c(-c3ccc(Br)cc3)nnn2c2ccccc12	hgDAF-12 ag 11.2, hcDAF-12 act 7.7, ssDAF12 agonist 1.0 | LXR ag inactive | hcDAF12 conf 22.3
COC(=O)C1CN(Cc2cn(Cc3ccc(F)cc3)nn2)CCS(=O)(=O)N1Cc1ccc(C)cc1 (stereo not given)	none (no result: DAX1 inh-1)
c1coc(-c2nc3c4ccccc4ccn3c2Cc2ccsc2)c1	hgDAF-12 ag 12, hcDAF-12 act 7.4, ssDAF12 agonist 1.6 (no result: DAX1 inh-1) | LXR ag inactive | hcDAF12 conf 15
c1coc(-c2cnc3ccccc3n2)c1	DAX1 inh-1 4.4, hcDAF-12 act 7.8 | LXR ag inactive | hcDAF12 conf 5.7

Screens (PubChem BioAssay)
